Test results: PubChem BioAssay (NCATS)
Records with an inconclusive call do not appear. Activity calls are given as the source filed them. Calls come from the whole dose curve; as a rule, active = well fitted cell-killing curve with a large enough effect; inconclusive = small, poorly fitted or top-dose-only effect, or effect the other way; inactive = no such curve, though single readings can be large or run the other way.

What was measured:
[1] = Quantitative High-Throughput drug screen in 47 multiple myeloma cell lines against the NCATS MIPE library collection: OCIMY1_PLB cell viability assay (AID 1918979); note: nearly all actives have a fitted effect of over 35% in size;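 for viability: 100% = DMSO-only wells and 0% = cell-free media-only wells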
Procedure, shortened: (§1)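 MIPE 4.0 approved/investigational drugs; 500 cells/well; 48 h 37 °C humidified 5% CO2; CTG luminescence readout; DMSO = 100%, media = 0% viability.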

[2] = Quantitative High-Throughput drug screen in 47 multiple myeloma cell lines against the NCATS MIPE library collection: MM1S_ATCC cell viability assay (AID 1918980); note: nearly all actives have a fitted effect of over 45% in size
Procedure, shortened: as §1

[3] = Quantitative High-Throughput drug screen in 47 multiple myeloma cell lines against the NCATS MIPE library collection: MM1R_ATCC cell viability assay (AID 1918981); note: nearly all actives have a fitted effect of over 35% in size
Procedure, shortened: as §1

[4] = Quantitative High-Throughput drug screen in 47 multiple myeloma cell lines against the NCATS MIPE library collection: LP1_DSMZ cell viability assay (AID 1918982); note: nearly all actives have a fitted effect of over 35% in size
Procedure, shortened: as §1

[5] = Quantitative High-Throughput drug screen in 47 multiple myeloma cell lines against the NCATS MIPE library collection: OCIMY5_PLB cell viability assay (AID 1918988); note: nearly all actives have a fitted effect of over 65% in size
Procedure, shortened: as §1

[6] = Quantitative High-Throughput drug screen in 47 multiple myeloma cell lines against the NCATS MIPE library collection: OPM1_PLB cell viability assay (AID 1918989); note: nearly all actives have a fitted effect of over 40% in size
Procedure, shortened: as §1

[7] = Quantitative High-Throughput drug screen in 47 multiple myeloma cell lines against the NCATS MIPE library collection: PE2_PLB cell viability assay (AID 1919869); note: nearly all actives have a fitted effect of over 35% in size
Procedure, shortened: as §1

[8] = Quantitative High-Throughput drug screen in 47 multiple myeloma cell lines against the NCATS MIPE library collection: PCM6_Riken cell viability assay (AID 1919870); note: nearly all actives have a fitted effect of over 30% in size
Procedure, shortened: as §1

[9] = Quantitative High-Throughput drug screen in 47 multiple myeloma cell lines against the NCATS MIPE library collection: RPMI8226_ATCC cell viability assay (AID 1919871); note: nearly all actives have a fitted effect of over 30% in size
Procedure, shortened: as §1

[10] = Quantitative High-Throughput drug screen in 47 multiple myeloma cell lines against the NCATS MIPE library collection: OPM2_DSMZ cell viability assay (AID 1919872); note: nearly all actives have a fitted effect of over 30% in size
Procedure, shortened: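 qHTS of the MIPE 4.0 collection: 500 myeloma cells/well, 48 h drug exposure at 37C in 5% CO2, then CellTiter-Glo for 5 min at room temperature before luminescence reading.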

[11] = Quantitative High-Throughput drug screen in 47 multiple myeloma cell lines against the NCATS MIPE library collection: L363_DSMZ cell viability assay (AID 1918984); note: nearly all actives have a fitted effect of over 40% in size
Procedure, shortened: as §1

[12] = Quantitative High-Throughput drug screen in 47 multiple myeloma cell lines against the NCATS MIPE library collection: KMS34_JCRB cell viability assay (AID 1918985); note: nearly all actives have a fitted effect of over 40% in size
Procedure, shortened: as §1

[13] = Quantitative High-Throughput drug screen in 47 multiple myeloma cell lines against the NCATS MIPE library collection: OCIMY7_PLB cell viability assay (AID 1918987); conditions: OCI-MY7 myeloma viability, CellTiter-Glo ATP, 48 h; viability (% of DMSO): at 45.8 µM (top of the series); note: nearly all actives have a fitted effect of over 65% in size
Procedure, shortened: as §1

[14] = Quantitative High-Throughput drug screen in 47 multiple myeloma cell lines against the NCATS MIPE library collection: SKMM1_PLB cell viability assay (AID 1919863); conditions: SKMM1 myeloma viability, CellTiter-Glo ATP, 48 h; viability: hits give low values; note: nearly all actives have a fitted effect of over 35% in size
Procedure, shortened: as §1

[15] = Quantitative High-Throughput drug screen in 47 multiple myeloma cell lines against the NCATS MIPE library collection: U266_ATCC cell viability assay (AID 1919864); note: nearly all actives have a fitted effect of over 35% in size;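 for viability (% of DMSO control): 0% = media-only wells without cells and 100% = DMSO-only wells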
Procedure, shortened: as §1

[16] = Quantitative High-Throughput drug screen in 47 multiple myeloma cell lines against the NCATS MIPE library collection: XG6_PLB cell viability assay (AID 1919865); note: nearly all actives have a fitted effect of over 40% in size
Procedure, shortened: as §1

[17] = Quantitative High-Throughput drug screen in 47 multiple myeloma cell lines against the NCATS MIPE library collection: XG1_PLB cell viability assay (AID 1919866); note: nearly all actives have a fitted effect of over 35% in size
Procedure, shortened: as §1

[18] = Quantitative High-Throughput drug screen in 47 multiple myeloma cell lines against the NCATS MIPE library collection: VP6_DJ cell viability assay (AID 1919867); note: nearly all actives have a fitted effect of over 40% in size;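 for viability (% of DMSO): 100% = DMSO-only wells and 0% = wells with media alone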
Procedure, shortened: as §1

[19] = Quantitative High-Throughput drug screen in 47 multiple myeloma cell lines against the NCATS MIPE library collection: UTMC2_PLB cell viability assay (AID 1919868); conditions: CellTiter-Glo ATP luminescence, 48 h; viability (% of DMSO control): at 45.8 µM (top of the series); note: nearly all actives have a fitted effect of over 55% in size;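 for viability (% of DMSO control): 100% = DMSO-only wells and 0% = media-only wells without cells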
Procedure, shortened: as §1

[20] = Quantitative High-Throughput drug screen in 47 multiple myeloma cell lines against the NCATS MIPE library collection: KMS28PE_JCRB cell viability assay (AID 1918983); note: nearly all actives have a fitted effect of over 35% in size
Procedure, shortened: as §1
Potency is the fitted concentration of half-maximal effect.

N#Cc1cc(NC(=O)Nc2nnc(-c3ccncc3)s2)ccc1-c1cn[nH]c1
inactive: Potency [1] | Potency [3] | Potency [4] | Potency [6] | Potency [7] | Potency [8] | Potency [9] | Potency [10]
active: Potency [2] 5260 nM | Potency [5] 14800 nM

COc1cc(OC)cc(-c2ccc3ncc4ccc(=O)n(-c5ccc(N6CCNCC6)c(C(F)(F)F)c5)c4c3c2)c1
active: Potency [1] 14800 nM | Potency [2] 3320 nM | Potency [3] 4690 nM | Potency [4] 5900 nM | Potency [11] 833 nM | Potency [12] 6620 nM | Potency [13] 1180 nM | Potency [5] 1320 nM | Potency [6] 4690 nM | Potency [14] 13200 nM | Potency [15] 11800 nM | Potency [16] 833 nM | Potency [17] 526 nM | Potency [18] 2640 nM | Potency [19] 2960 nM | Potency [7] 3320 nM | Potency [8] 3720 nM | Potency [9] 11800 nM | Potency [10] 8330 nM

CCOC(=O)N1CCN([N+]([O-])=NOc2ccc([N+](=O)[O-])cc2[N+](=O)[O-])CC1
active: Potency [1] 7430 nM | Potency [2] 1870 nM | Potency [3] 1180 nM | Potency [4] 2640 nM | Potency [20] 1320 nM | Potency [12] 935 nM | Potency [13] 526 nM | Potency [5] 1320 nM | Potency [6] 1180 nM | Potency [14] 6620 nM | Potency [16] 2640 nM | Potency [17] 418 nM | Potency [18] 2350 nM | Potency [19] 526 nM | Potency [7] 1480 nM | Potency [8] 743 nM | Potency [10] 1050 nM

CC(C)[C@H](CO)Nc1nc(Nc2cccc(Cl)c2)c2ncn(C(C)C)c2n1
active: Potency [1] 23500 nM | Potency [2] 5900 nM | Potency [3] 18700 nM | Potency [4] 23500 nM | Potency [12] 18700 nM | Potency [13] 6620 nM | Potency [5] 18700 nM | Potency [6] 23500 nM | Potency [15] 18700 nM | Potency [16] 5260 nM | Potency [17] 6620 nM | Potency [18] 13200 nM | Potency [8] 16600 nM | Potency [9] 26400 nM | Potency [10] 20900 nM
inactive: Potency [11]

CCCNS(=O)(=O)Nc1ncnc(OCCOc2ncc(Br)cn2)c1-c1ccc(Br)cc1
inactive: Potency [1] | Potency [2] | Potency [3] | Potency [4] | Potency [20] | Potency [12] | Potency [6] | Potency [15] | Potency [16] | Potency [17] | Potency [18] | Potency [19] | Potency [8] | Potency [10]

C=CC(=O)Nc1cccc(Nc2nc(NC3CCC(N(C)C)CC3)nc3c2ncn3C(C)C)c1 (stereo not drawn)
active: Potency [1] 4690 nM | Potency [2] 41.8 nM | Potency [3] 187 nM | Potency [4] 372 nM | Potency [12] 1050 nM | Potency [13] 74.3 nM | Potency [5] 52.6 nM | Potency [14] 935 nM | Potency [15] 296 nM | Potency [16] 16.6 nM | Potency [17] 105 nM | Potency [19] 132 nM | Potency [7] 209 nM | Potency [8] 209 nM | Potency [9] 1050 nM | Potency [10] 1870 nM

O=C(C=CC#Cc1cccc(NS(=O)(=O)c2ccccc2)c1)NO
active: Potency [1] 2960 nM | Potency [2] 1870 nM | Potency [3] 1480 nM | Potency [4] 935 nM | Potency [12] 935 nM | Potency [13] 372 nM | Potency [5] 1180 nM | Potency [6] 2350 nM | Potency [14] 2350 nM | Potency [15] 2090 nM | Potency [16] 5260 nM | Potency [17] 1870 nM | Potency [18] 1180 nM | Potency [19] 833 nM | Potency [7] 3320 nM | Potency [8] 1660 nM | Potency [9] 2640 nM | Potency [10] 2350 nM

CC(C)n1cnc2c(NCCc3ccc(O)cc3)nc(-c3csc4ccccc34)nc21
active: Potency [1] 20900 nM | Potency [2] 743 nM | Potency [3] 7430 nM | Potency [4] 16600 nM | Potency [12] 20900 nM | Potency [13] 7430 nM | Potency [5] 1660 nM | Potency [6] 23500 nM | Potency [16] 3720 nM | Potency [17] 3720 nM | Potency [18] 8330 nM | Potency [19] 10500 nM | Potency [8] 10500 nM

CC(O)(C#Cc1ccc2c(c1)N(c1nc(N)ncc1Cl)CC2)c1nccs1 (stereo not drawn)
active: Potency [1] 14800 nM | Potency [2] 11800 nM | Potency [3] 18700 nM | Potency [11] 16600 nM | Potency [13] 2640 nM | Potency [5] 20900 nM | Potency [6] 14800 nM | Potency [16] 4180 nM | Potency [17] 4690 nM | Potency [18] 5260 nM | Potency [19] 4180 nM

CC1(C)O[C@@H]2C[C@H]3[C@@H]4CCC5=CC(=O)C=C[C@]5(C)[C@@H]4[C@@H](O)C[C@]3(C)[C@]2(C(=O)CO)O1
active: Potency [2] 296 nM | Potency [4] 16.6 nM | Potency [5] 118 nM | Potency [6] 7430 nM | Potency [9] 33.2 nM
inactive: Potency [1] | Potency [3] | Potency [20] | viability [14] 142% | Potency [15] | Potency [16] | Potency [7]

CCc1cnn2c(NCc3ccc[n+]([O-])c3)cc(N3CCCC[C@@H]3CCO)nc12
active: Potency [1] 33.2 nM | Potency [2] 20.9 nM | Potency [3] 16.6 nM | Potency [4] 16.6 nM | Potency [11] 23.5 nM | Potency [12] 14.8 nM | Potency [13] 41.8 nM | Potency [5] 20.9 nM | Potency [6] 26.4 nM | Potency [15] 37.2 nM | Potency [17] 23.5 nM | Potency [18] 18.7 nM | Potency [19] 18.7 nM | Potency [7] 29.6 nM | Potency [8] 10.5 nM | Potency [9] 37.2 nM | Potency [10] 29.6 nM
